In article PMC12136788:
Where a chain is given by its changes, count along the chain named. Whole data set: some 24,000 sequences, median “enrichment r” near 0.99, cut for the highest 2% near 3.7. What follows is part of a selection rich in the highest values, with near analogues and random picks from the rest.

T1: UNK ZnF1-3 (human, UniProt Q9C0B0 31-174)
T1 sequence: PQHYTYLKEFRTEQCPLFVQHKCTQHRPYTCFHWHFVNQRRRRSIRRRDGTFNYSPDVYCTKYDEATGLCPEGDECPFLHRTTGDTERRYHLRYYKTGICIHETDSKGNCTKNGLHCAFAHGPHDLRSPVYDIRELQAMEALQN

B1: chr1:151206805:151206806:+_ENSG00000143398_ENST00000349792|hu_hu|FALSE|FALSE (ssRNA)
RNA: GGGAGUUCUACAGUCCGACGAUCCUUCUCUCGCUCUUUCUGGGAAGCCCGCCGUUUGUAGGUUGAGCCUUUGAGGUCAUAUUUGAUAUGCAUUUUUACCGAUCUUGGUAAAAGAUUGUUCAUCACCACAAUCCGAAUGUUCUUCAACAGAGGAUUGAGCAUCA
B2: chr17:64801638:64801639:+_ENSG00000154229_ENST00000413366|hu_mus|hu_hu_hu_mus_False|28_88 (ssRNA)
RNA: GGGAGUUCUACAGUCCGACGAUCUAUAUAUAUAUAUACAUAUGUACACAUAUGUAGUAAAACCCUAGUUAAACGUGUAAAGUAGCCAUUCAUUUUUAAAAUUACAUCUACAUUUAAAAAUUAAUAUAUCUGAUAGAGUGCCAGCAACAGAGGAUUGAGCAUCA
B3: chr7:90019630:90019631:+_ENSMUSG00000057706_ENSMUST00000082237|mus_hu|motif|central (ssRNA)
RNA: GGGAGUUCUACAGUCCGACGAUCUAUAUCACUGAAUAGAAAAUAUGCUGGGUGAAGCAGAUCUAGAAGAUUUGUCUGAACCGGUAAAAUCUCCAUCCCAACAGAAUACUGUUCAAAACAUUACACAUUUUAUGGUUGUAAUUCCAACAGAGGAUUGAGCAUCA
B4: chr1:95362928:95362929:-_ENSG00000117519_ENST00000538964|hu_hu|motif|central (ssRNA)
RNA: GGGAGUUCUACAGUCCGACGAUCAGACCACAUUUAGCAAUAAGCAUGAGUUUAGUCUUCCAUGUAGAAACCAGAUACACGGAACUGUAAAAAAAAAAAAAAAAAAAAAAAGUUUCCUAUUGUUUGAAAAUACCAGUUUAAUAUCAACAGAGGAUUGAGCAUCA
B5: chr4:175231952:175231953:+_ENSG00000164118_ENST00000503780|hu_hu|motif|central (ssRNA)
RNA: GGGAGUUCUACAGUCCGACGAUCAUUCAGAAGGUCCAUGUCACUACAAGAAGCGUAGUCUUCACUAACUUCAUUAAACUCGGUAAAUUCAUCAUUCUUUUUAGACAAAAGCAUUUCUGUUUCAAGAAGAGUGACACGACUAAGCAACAGAGGAUUGAGCAUCA
B6: chr17:64801638:64801639:+_ENSG00000154229_ENST00000413366|hu_mus|hu_hu_hu_mus_False|78_98 (ssRNA)
RNA: B2 RNA with C38U, U42C, G43A, U44C, G53A, A60G, C62G, U114A
B7: chr1:84720644:84720645:-_ENSMUSG00000026219_ENSMUST00000027421|mus_hu|FALSE|FALSE (ssRNA)
RNA: GGGAGUUCUACAGUCCGACGAUCUGAAUUUUAAAUUAGAUCUUAACUGGAGAGAACAUGGGACAACAGAAGCCCAUGGGUAACGAAAAUUUGAGAACUGUGAGUUGUAUACAAAAAAAAAACUGUGAGCUGCACAGAUAAUAACAACAGAGGAUUGAGCAUCA
B8: chr17:64801638:64801639:+_ENSG00000154229_ENST00000413366|hu_mus|hu_hu_hu_mus_False|1_98 (ssRNA)
RNA: B2 RNA with C38U, U42C, G43A, U44C, G53A, U114A, A142C, G143A
B9: chr3:25639645:25639646:-_ENSG00000077097_ENST00000264331|hu_mus|FALSE|FALSE (ssRNA)
RNA: GGGAGUUCUACAGUCCGACGAUCAUCAGACAACACAUGACAUUUCAAUGAGUAAAAAAGAGCAUAAAACUGUAUGUGUAAGAACAAAAUGUUAAAAGGCCUACCACAAUAAUAAAAAACCAUCAAUUACAUCAUCACAUUAAACAACAGAGGAUUGAGCAUCA
B10: chr11:9468696:9468697:+_ENSG00000205339_ENST00000379719|hu_hu|FALSE|FALSE (ssRNA)
RNA: GGGAGUUCUACAGUCCGACGAUCCAUUAACAAUAAUGUGAAAAUUAGAAUUAUGAAUUCAAAAAGCAGUGAAGUCUGAAAAUUUAAAAAGUAGACUAGGUAUUAGGGGAUUAAAGGUAAAGGAAGACGAGAAUGUUUCUUUAACAACAGAGGAUUGAGCAUCA
B11: chr5:69964302:69964303:+_ENSMUSG00000029208_ENSMUST00000154728|mus_hu|FALSE|FALSE (ssRNA)
RNA: GGGAGUUCUACAGUCCGACGAUCUGCAGUCUGGUUUGUUCGUUGGCUGAAUAAACAUGGGAGCUGAGAGCUCUGGAGAAAUACAGCCAUUUACUGGCUGUGAAAUCUCAAGUUAACUACUCUAAAAUCGCUUCGAUUAUGAAACAACAGAGGAUUGAGCAUCA
B12: 135118432_135118552_3022_ncRNA_ENSMUSG00000030795_ENSMUST00000128851|mouse|control|control (ssRNA)
RNA: GGGAGUUCUACAGUCCGACGAUCAUGAGCAAUACACUCAAGAUCUUUCUUGUAGUCCACACCUUCCUUCCCAGAUCUAGUUCCUAUAUAUUUGUCUGAGUACAUAUGUAGAAUUGCAUUGACAUCACUAUUUAAUAUAAAUAUCAACAGAGGAUUGAGCAUCA
B13: chr1:225611761:225611762:-_ENSG00000143815_ENST00000272163|hu_mus|hu_hu_hu_mus_True|1_18 (ssRNA)
RNA: GGGAGUUCUACAGUCCGACGAUCCCAGGCCAUCGGCCUCUGACCACUUCACCCUCAACAAACUUCCUACUUGGCAUUUUCUAAAAUUAGUCUGGCCGCGCUCCGGCGGGAACUCCAGACGGCUCCCGACAGUCACCCGCACAGCAACAGAGGAUUGAGCAUCA
B14: chr1:247070963:247070964:-_ENSG00000153207_ENST00000391829|hu_mus|motif|central (ssRNA)
RNA: GGGAGUUCUACAGUCCGACGAUCCUGAUUUGUCCUGUUGAUGUAACUCAGAGUAGAAAUGGCUACUCCCAAUGGGCUUACGGACUGGAAGCACAGGUGGCGCCCCUCUCUCAUCACUCUCUCUCUGAUGUGUGGUACUUCAGCCAACAGAGGAUUGAGCAUCA

The binders below were run against T1, UNK ZnF1-3 (assay: nsRBNS (natural sequence RNA bind-n-seq); RBNS binding buffer (assumed for nsRBNS): 25 mM Tris pH 7.5, 150 mM KCl, 3 mM MgCl2, 0.01% Triton X-100, 500 ug/ml BSA, 20 U/ml SUPERase-In, 4 C; UNK is unkempt and MSI1 is Musashi-1; names of the RNAs are library labels; protein concentration not given here; high values mean tight binding).

Binder | binding signal
B1 | 0.464 enrichment R
B2 | 3.46 enrichment R
B3 | 0.76 enrichment R
B4 | 5.33 enrichment R
B5 | 0.772 enrichment R
B6 | 3.51 enrichment R
B7 | 5.25 enrichment R
B8 | 4.56 enrichment R
B9 | 1.63 enrichment R
B10 | 5.89 enrichment R
B11 | 0.663 enrichment R
B12 | 1.78 enrichment R
B13 | 1.37 enrichment R
B14 | 1.02 enrichment R
